# Measured values published in PubChem BioAssay.
# Assay: RPMI8226 myeloma cell viability, profiling panel, resazurin fluorescence, basal, 24 h, PK04 Diversity Set (AID 1180);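 note: RPMI8826 multiple myeloma cell line at 5000 cells per well; test concentration not given here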
# Settings: higher = more signal
row,SMILES,z-score
1,COCCOC(=O)N1C(=O)[C@@]2(c3cc(C#CCC(C(=O)OC)C(=O)OC)ccc31)[C@H](C(N)=O)[C@H]1C(=O)O[C@H](c3ccccc3)[C@H](c3ccccc3)N1[C@@H]2c1ccccc1OCCO,-5.51
2,C=C(COC)/C(=C/C[C@@H](OC(C)=O)c1cccc(OCCO)c1)c1cnc2ccccc2c1,-0.311
3,CC(C)[Si](C#Cc1ccccc1)(O[C@H](c1ccccc1)c1cn(Cc2ccccc2)nn1)C(C)C,0.253
4,C[C@]1(C(=O)O)c2ccccc2C(=O)N(Cc2cc(C(F)(F)F)cc(C(F)(F)F)c2)[C@H]1c1ccc(CO)cc1,0.306
5,[N-]=[N+]=NCc1ccccc1[C@H]1OC(c2ccc(OCCCO)cc2)=N[C@@]1(CCS(=O)(=O)c1ccccc1)C(=O)NCCN1CCOCC1,0.548
6,C=CC[C@@]1(C(=O)NCCCOC)N=C(c2ccc(OCCCO)cc2)O[C@@H]1c1ccccc1CN=[N+]=[N-],0.803
7,CC(=O)NCCCC[C@@H]1NC(=O)[C@H]2C[C@@H](C(=O)O)[C@@H](c3cccc(OCCO)c3)N2C1=O,-0.0778
8,C=CCNC(=O)[C@H]1[C@@H]2C(=O)O[C@@H](c3ccccc3)[C@@H](c3ccccc3)N2[C@@H](c2ccc(O)cc2)[C@]12C(=O)Nc1ccccc12,-1.34
9,Cc1ccc(S[C@]2(C(=O)NC(C)C)CC(=O)N(Cc3ccccc3)[C@@H]2c2ccc(CO)cc2I)cc1,-2.8
10,COC(=O)c1ccc(OC)c(/C=C\CC(OC(=O)c2ccncc2)c2ccccc2)c1 (stereo unspecified),0.525
11,COc1ccc([Si](C)(C)[C@H]2[C@H](CC(=O)N(CCO)Cc3ccccc3)O[C@@]3(C(=O)N(Cc4ccc(N5C(=O)c6cccc7cccc5c67)cc4)c4ccccc43)[C@@H]2C)cc1,-2.14
